D2 PAM-1: positive allosteric modulators of human D2 dopamine receptor | 0.34% of 340,000 active | P14416 | potentiation, % at 10 µM | HEK293 T-REx D2, calcium flux, EC20 dopamine potentiation;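 active means potentiation over 3 SD above the plate norm, cut at about 30% in these data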; further: 0% is about no effect
Target sequence (P14416 whole entry, looked up): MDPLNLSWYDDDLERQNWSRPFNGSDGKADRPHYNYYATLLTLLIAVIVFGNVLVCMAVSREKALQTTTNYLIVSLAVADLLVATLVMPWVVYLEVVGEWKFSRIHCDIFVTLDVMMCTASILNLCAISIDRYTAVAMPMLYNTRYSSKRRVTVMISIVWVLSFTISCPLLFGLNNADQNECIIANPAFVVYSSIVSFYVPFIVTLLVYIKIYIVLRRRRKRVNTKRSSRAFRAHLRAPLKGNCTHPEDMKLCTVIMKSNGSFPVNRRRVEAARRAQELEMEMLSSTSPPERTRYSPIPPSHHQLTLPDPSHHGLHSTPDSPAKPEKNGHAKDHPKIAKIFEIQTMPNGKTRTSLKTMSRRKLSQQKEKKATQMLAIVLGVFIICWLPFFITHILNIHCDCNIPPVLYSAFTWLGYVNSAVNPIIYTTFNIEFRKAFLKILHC
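Calcium flux readout, no-wash dye, 1 read/s. Inducible HEK293 Trex D2 line, overnight 30 C. Compound alone 180 s (agonist flags), then EC20 dopamine, another 180 s to score potentiation.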
D2 antag: D2 dopamine receptor (human) antagonism. 2% of 340,000 active. HEK293 TREx D2 cells, calcium flux, dopamine EC80. inhibition, % at 10 µM. AID 485344; in the data active means inhibition above about 30%; inactive means below that, where a call was filed; further: 0% is about no effect
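Antagonism is scored as inhibition of an EC80 dopamine-evoked calcium signal in a force-coupled, tetracycline-inducible HEK293 T-REx D2 line, with compound present 180 s before agonist.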
D2 ag-1: agonists of human D2 dopamine receptor (beta-arrestin); 0.084% of 360,000 active; P14416; activation, % (test concentration not listed); DiscoveRx PathHunter D2 beta-arrestin, luminescence, 90 min; 100% = 57 uM dopamine signal; in the data active means activation above about 40%
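Agonist mode: compounds alone added to overnight-plated D2 PathHunter cells for 90 min at 37 C, with 57 uM final dopamine (EC100) defining full response. Beta-arrestin recruitment detected by chemiluminescent reagent, read after 1 h at ambient temperature.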
D2 PAM-2: positive allosteric modulators of human D2 dopamine receptor. P14416. DiscoveRx D2 beta-arrestin cells, luminescence, 90 min; 100% = 57 uM dopamine signal. potentiation, % (no concentration beside the values). 0.23% of 360,000 active; in the data active means potentiation above about 50%
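D2 cells co-treated with compound plus 50 nM dopamine (EC20) for 90 min at 37 deg C to detect potentiation. Beta-arrestin recruitment was read as enzyme-fragment luminescence after 1 h at ambient temperature. Full response was set by 57 uM dopamine.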
D2 ag-2: agonists of human D2 dopamine receptor; AID 485358; activation, % at 2 µM; 0.53% of 340,000 active; HEK293 T-REx D2 cells, calcium flux agonist mode; P14416;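 active means activation over 3 SD above normal in the single-dose calcium agonist read, cut at about 30% in these data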; further: 0% is about no effect
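Calcium-flux readout, 1 cycle/sec over 180 s following compound pin transfer, in inducible HEK293 Trex D2 cells (force-coupled); dopamine controls included. Positive calcium responses during this window marked compounds as potential agonists.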
Starred values were filed as active, the others as inactive; ? = inconclusive; · = no result given. Compounds with a hit are over-represented: about 2.4% of the library has one in this group of screens.

SMILES	D2 PAM-1	D2 antag	D2 ag-1	D2 PAM-2	D2 ag-2
COc1ccc(Cc2nc(-c3ccncc3)no2)cc1	5	-20	-1	51*	-1
COc1cc(OC)cc(C(=O)NC(C(=O)NCc2ccccn2)C(C)C)c1 (stereo not drawn)	7	-4	-3	-8	1
O=C(COc1ccc(C(=S)N2CCCC2)cc1)Nc1ccccc1C(F)(F)F	1	2	6	-8	-1
Cc1nc2ccc(NC(=O)c3ccc([N+](=O)[O-])cc3[N+](=O)[O-])cc2s1	-9	-3	?	52*	0
COc1ccc(C2NC(=O)N(C)C3=C2C(=O)N(c2cccc(C(=O)O)c2)C3)cc1 (stereo not drawn)	3	·	·	·	0
CCCCNC(=O)NS(=O)(=O)c1ccc(C)cc1	20	33*	-4	-6	1
Cc1cc(NC(=O)c2ccccc2)ncc1NC(=O)c1cccs1	1	36*	2	-3	-1
Cc1ccc(C)c(C(=O)COC(=O)c2ccccc2N2C(=O)C3C4CCC(C4)C3C2=O)c1 (stereo not drawn)	41*	-18	0	2	0
O=C(N/N=C/c1cccnc1)c1cccc(Cl)c1	-3	35*	1	-9	2
O=C(CN1C(=O)NC(Cc2c[nH]c3ccccc23)C1=O)Nc1cccc(S(=O)(=O)N2CCCCCC2)c1 (stereo not drawn)	10	3	4	52*	-2
CC(=NCCc1ccccc1)C1=C(O)CSC1=O	1	-12	0	?	35*
O=C(c1cnccn1)N1CCCC(N2CCN(c3cccc(Cl)c3)CC2)C1 (stereo not drawn)	-3	8	5	-20	37*
CSc1ccc(/C=C/C(=O)OCC(=O)NC2CCCC2)cc1	·	·	1	-11	·
O=C(/C=C/c1ccc2c(c1)OCO2)Nc1nc(-c2ccccc2)cs1	-2	-10	0	-9	0
CC1=Nc2ccc(Br)cc2C(c2ccccc2)N1CC(=O)NN (stereo not drawn)	-25	36*	-6	-5	-2
Cn1nccc1/C=C(/C#N)S(=O)(=O)c1ccccc1	-4	31*	-2	-6	0
Cc1ccccc1C(=O)NCc1ccc2c(c1)CCN2C(=O)c1ccccc1	-8	·	·	·	1
COc1ccc(NC(=O)CSC2=C(C#N)C(c3ccco3)C3=C(CCCC3=O)N2)c(OC)c1 (stereo not drawn)	10	5	0	-1	0
COC(=O)[C@@]1(Cc2ccc(OC)cc2)[C@@H]2[C@@H](CC(=O)[C@H]2CC(=O)C(=O)N(C)C)CN1C(=O)c1ccccc1	-2	11	-7	-25	1
COc1ccc(C(=O)C2CCCN(Cc3cn[nH]c3-c3ccc(F)cc3)C2)cc1OC (stereo not drawn)	4	6	2	-19	0
CCOc1cccc(/C(O)=C2/C(=O)C(=O)N(CCOC)C2c2ccco2)c1 (stereo not drawn)	34*	14	0	-26	0
CCOC(=O)C1=C[C@@H](C(C)(C)C)N(S(=O)(=O)c2ccc(C)cc2)[C@H]1c1ccc(F)cc1	·	·	-2	-1	·
COc1ccc(/C(N)=N/OC(=O)c2ccc3c(c2)OCO3)cc1	4	-30	?	103*	1
Cc1ccc(C(=O)Nc2ccc(Br)cc2)cc1S(=O)(=O)NCc1ccccc1	-3	·	·	·	-1
Cc1c(Cl)cccc1N=C1NC(=O)CS1	·	·	-3	-4	·
SMILES	D2 PAM-1	D2 antag	D2 ag-1	D2 PAM-2	D2 ag-2
O=C(CCC(=O)OCC(=O)c1ccc(Cl)cc1)Nc1ccc(Oc2ccccc2)cc1	12	·	·	·	·
CCOC(=O)C1CCCN(Cc2c(Cl)cccc2Cl)C1 (stereo not drawn)	0	-10	-3	-13	0
CCCSc1nnc(Sc2nnnn2-c2ccccc2)s1	2	44*	-2	-12	-2
C#CCSc1nccc(-c2nn(-c3ccc(C)cc3)ccc2=O)n1	-18	32*	-4	-32	0
COc1ccc(CCNC(=O)c2ccc(Cn3c(=O)c4ccccc4n(CC(=O)C(C)(C)C)c3=O)cc2)cc1OC	21	·	·	·	·
Cc1ccc(C)c(OCCCNC2CCCC2)c1C	7	-3	-6	-3	-2
Clc1ccccc1CN1CCN(CCCc2ccccc2)CC1	-25	65*	-4	-21	0
CCOCc1nnc(NC(=O)c2ccc(OC)cc2)s1	-7	33*	2	-5	1
